# Source: PubChem BioAssay (National Center for Advancing Translational Sciences (NCATS))
# BAZ2B inh – qHTS Assay for Inhibitors of BAZ2B. AID 504333, 2011. AlphaScreen BAZ2B-H3K14Ac peptide displacement. 360,000 compounds, 4.4% hits. Potency, µM (highest dose often 114 µM), for inactives: at the top dose activity change, negative = inhibition, usual class: inhibitors. Bromodomain adjacent to zinc finger domain protein 2B (Homo sapiens), Q9UIF8; also: % is scaled to controls: 0 for no effect and ±100 for the full control effect; nearly all actives have a fitted effect of over 60% in size
#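 AlphaScreen luminescence quantifies BAZ2B engagement of H3K14Ac peptide; the protein and biotinylated peptide are both at 50 nM final, buffer PBS pH 7.4 with 0.01% Tween-20, all steps at room temperature.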
# JMJD2A Tudor inh – qHTS Assay for Inhibitors of JMJD2A-Tudor Domain. Lysine-specific demethylase 4A (Homo sapiens), O75164. AlphaScreen JMJD2A-Tudor / H3K4me3 peptide binding. Potency, µM (top dose mostly 114 µM), for the others: top-dose activity change, negative = inhibition, hits mostly inhibitors. 390,000 compounds, 4.4% hits; also: % is scaled to controls: 0 for no effect and ±100 for the full control effect; nearly all actives have a fitted effect of over 50% in size
# L3MBTL1 block – qHTS Assay for the Inhibitors of L3MBTL1; AlphaScreen L3MBTL1–H3K9me1 peptide binding; 230,000 compounds, 0.66% hits; Potency, µM (doses to about 57.1 µM), inactives show at the top dose activity, negative = inhibition, actives largely listed as inhibitors; Lethal(3)malignant brain tumor-like protein 1 (Homo sapiens), Q9Y468; also: % is scaled to controls: 0 for no effect and ±100 for the full control effect; nearly all actives have a fitted effect of over 60% in size
#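 Read-out is AlphaScreen signal from streptavidin donor and nickel chelate acceptor beads (10 ug/mL final each) bridging L3MBTL1 (50 nM) and biotinylated K9-monomethylated H3(1-15) peptide (75 nM), after 30 min compound exposure at room temperature.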
# G9a block – qHTS Assay for Inhibitors of Histone Lysine Methyltransferase G9a; Histone-lysine N-methyltransferase EHMT2 (Homo sapiens), Q96KQ7; G9a H3K9 monomethylation, AlphaScreen, 2 h; Potency, µM (series often up to 102 µM), for inactives: at the top dose activity, negative = inhibition, actives largely listed as inhibitors; 350,000 compounds, 8.8% hits; also: % is scaled to controls: 0 for no effect and ±100 for the full control effect; nearly all actives have a fitted effect of over 75% in size
# Target sequence (Q96KQ7 913-1193 limits assumed): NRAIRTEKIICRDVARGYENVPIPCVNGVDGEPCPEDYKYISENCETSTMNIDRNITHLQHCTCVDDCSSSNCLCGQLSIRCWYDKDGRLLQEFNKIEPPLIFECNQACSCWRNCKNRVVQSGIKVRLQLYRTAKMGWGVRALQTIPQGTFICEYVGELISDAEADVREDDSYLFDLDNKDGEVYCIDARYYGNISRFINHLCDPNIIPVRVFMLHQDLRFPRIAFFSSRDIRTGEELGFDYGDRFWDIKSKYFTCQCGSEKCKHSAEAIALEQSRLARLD
#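 AlphaScreen read-out: biotin-H3K9 peptide (500 nM) methylation by 20 nM enzyme with 20 uM SAM, 2 h at room temperature after 15 min compound preincubation; anti-monomethyl H3K9 antibody plus donor/acceptor beads, 10 min dark.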
# HP1b chromo inh – HTS for Inhibitors of HP1-beta Chromodomain Interactions with Methylated Histone Tails | AlphaScreen HP1-beta / biotin-H3K9me3 peptide binding | AID 540317, 2011 | 390,000 compounds, 0.56% hits | Chromobox protein homolog 1 (Homo sapiens), P83916 | Potency, µM (series often up to 114 µM), for inactives: at the highest dose activity change, negative = inhibition, usual class: inhibitors; also: nearly all actives have a fitted effect of over 70% in size
# Target sequence (P83916 whole entry, looked up): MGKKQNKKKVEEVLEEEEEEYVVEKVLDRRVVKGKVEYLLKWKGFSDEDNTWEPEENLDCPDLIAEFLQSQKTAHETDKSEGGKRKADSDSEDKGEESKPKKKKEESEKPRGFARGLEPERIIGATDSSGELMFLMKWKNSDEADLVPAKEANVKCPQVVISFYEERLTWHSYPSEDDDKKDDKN
#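 HP1-beta protein (50 nM final) preincubated 30 min at room temperature with biotinylated H3(1-18)K9me3 peptide (50 nM) in PBS pH 7.4, 0.01% Tween-20, then compound added for 30 min. AlphaScreen streptavidin donor/nickel chelate acceptor beads (10 ug/mL final), 30 min dark, luminescence read.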
# * marks the source's active call; other numbers are inactive results; ? = inconclusive; · = no result given; [ ] = another dose, or the depositor's remark. Shown are actives, neighbours in structure and some others; about 11% of the full set was active somewhere. Calls follow the shape of the dose curve; as a rule, active = well fitted inhibition curve with a large enough effect; inconclusive = small, poorly fitted or top-dose-only effect; inactive = no such curve, though single readings can be large or run the other way. Potency is read from the fitted curve at half-maximal effect.
SMILES,BAZ2B inh,JMJD2A Tudor inh,L3MBTL1 block,G9a block,HP1b chromo inh
COc1ccc(CN(CC2CCC(C(=O)O)CC2)C(=S)Nc2ccc(C)c(Cl)c2)cc1 (centres undefined),-2.3%,-17.4%,·,?,10.2%
CC(=O)N/C(=C\c1ccccc1)C(=O)Nc1ccccc1C,-25.9%,-14.1%,-4.3%,?,22.2%
CCOC(=O)CNC(=S)n1cnc(N)n1,79.4µM*,-7.8%,2.1%,6.1%,25.5%
COCC(C)NC(=O)Cn1c(SCc2ccccc2)nc2ccccc21 (centres undefined),11.9%,-10.0%[57.1 µM],·,44.7µM*,9.7%[57 µM]
O=C(CSc1nnc(-c2ccccc2)n1-c1ccc(Cl)cc1)NC1CCS(=O)(=O)C1 (centres undefined),-0.9%,-11.1%,1.7%,20.2%[59 µM],8.2%
Cc1ccc(Cl)cc1-n1c(=O)c2sc3ccccc3c2n(CC(=O)NC2CCCCC2)c1=O,-4.5%,-16.9%,·,-0.5%[59 µM],23.5%
CN(C)S(=O)(=O)c1ccc(C(=O)Nc2nnc(-c3ccco3)o2)cc1,79.4µM*,89.1µM*,·,-4.2%,11.4%
CC1=C(C(=O)OC2CCCC2)C(c2ccc(F)cc2F)CC(=O)N1 (centres undefined),-1.0%,-8.9%,·,-3.3%[59 µM],34.4%
O=C(c1cc2c(s1)-c1ccccc1OC2)N1CCN(c2ccc(F)cc2)CC1,-1.2%,-20.7%,·,6.0%[59 µM],41.2%
Cc1ccc(-n2nc(C)c(C(=O)NCCCN3CCN(c4ccc(F)cc4)CC3)c2-n2cccc2)cc1,39.8µM*,44.7µM*,·,?,-23.9%
C=CCNC(=O)c1onc(CSc2nc3ccccc3[nH]2)c1C(=O)NCC=C,?,-25.9%,-2.8%,56.2µM*,12.8%
CC(C)C(=O)Nc1nnc2n1CCS2,1.7%,31.6µM*,·,?,3.4%[57 µM]
CN1CCN(c2ccc(-c3cccc(NC(=O)COc4ccccc4)c3)nn2)CC1,7.7%,-13.1%,-2.9%,?,15.2%
CCN(C(=O)Cn1ncc2c(=O)oc3ccc(C)cc3c21)c1cc(OC)ccc1OC,?,?,·,?,-1.4%
COc1cc(CN(C(=O)COc2ccccc2Cl)c2ccccn2)cc(OC)c1OC,-24.5%,-4.0%,·,1.3%[59 µM],48.8%
COc1ccc(OC)c(/C=N/Nc2nc(C)cc(=O)[nH]2)c1,50.1µM*,-35.3%,·,44.7µM*,21.3%
COc1ccc(OCC(=O)Nc2cc3c(cc2C(=O)O)OCCCO3)cc1,3.4%,-19.7%,·,14.1µM*,18.8%
CCOc1ccc(/C=N/NC(=O)CN2CCSCC2)cc1,50.1µM*,2µM*,-4.0%,10µM*,?
COc1cc(NS(=O)(=O)c2ccc3c(c2)CCCN3C(C)=O)cc(OC)c1OC,-0.1%,-4.8%,·,9.0%[59 µM],22.3%
Nn1c(SC/C=C/c2ccccc2)nnc1-c1ccccn1,11.2µM*,20µM*,?,28.2µM*,31.1%
COc1ccc2c(c1)cc1c(=O)n(CC(=O)NC3CC3)nc(C)n12,1.3%,8.0%,·,8.4%[59 µM],42.1%
CCCC(=O)Nc1nnc(-c2ccc3c(c2)OCCO3)o1,79.4µM*,?,-18.7%,3.1%,-7.5%
COCCn1c(C)cc(C2=NNC(=Nc3ccccc3)SC2)c1C,50.1µM*,-32.5%,6.6%,?,-3.4%
Cc1noc(NS(=O)(=O)c2ccc(N/C=C/C(=O)c3ccncc3)cc2)c1C,-9.5%,-15.6%,·,-41.7%[59 µM],10.9%
O=C(O)C1C2C=CC(O2)C1C(=O)Nc1ccc(S(=O)(=O)Nc2ccccc2)cc1 (centres undefined),-4.5%,79.4µM*,-16.5%,?,?
SMILES,BAZ2B inh,JMJD2A Tudor inh,L3MBTL1 block,G9a block,HP1b chromo inh
C=CCOC(=O)/C=C/C(=O)NC(N)=O,-0.2%,?,·,8.91µM*,17.8µM*
CCN(CC)S(=O)(=O)c1ccc(OC)c(NC(=O)c2ccc(N3CCCC3=O)cc2)c1,8.9%,4.9%,2.6%,-0.8%[59 µM],41.0%
O=C(Nc1ccc2c(c1)OCO2)C1CCCCC1,-17.3%,10.6%,·,?,27.0%
CCN(CC)S(=O)(=O)c1ccc2c(c1)N(CC(=O)NCCCN1CCN(c3cc(C)ccc3C)CC1)C(=O)CO2,-15.6%,-22.4%,·,0.7%[59 µM],26.3%
CCOC(=O)/C(C#N)=C/c1c(N2CCN(CC)CC2)nc2c(C)cccn2c1=O,-3.0%,-16.0%,·,?,24.0%
CCN(CC)S(=O)(=O)c1ccc(NC(=O)c2c(C)oc3ncnc(N4CCCCC4)c23)cc1,-1.6%[57.1 µM],-17.5%,·,-2.8%[59 µM],-17.1%
Cc1ccc(C)c2[nH]c(=O)c(CN(Cc3cccs3)C(=S)NCc3ccco3)cc12,-1.3%,-23.3%,-10.4%,0.4%[59 µM],0.3%
CN1CCN(CCC(=O)N/N=C/c2cc3c(cc2[N+](=O)[O-])OCO3)CC1,-29.5%,3.98µM*,·,?,-0.8%
COc1ccc(C(=O)c2sc3nc(-c4ccc(OC)cc4)ccc3c2N)cc1,15.0%,7.7%,26.4%,-1.4%[59 µM],63.4%
Cc1cccc(NC(=O)CCc2nnc3ccc(NCc4ccco4)nn23)n1,50.1µM*,16.0%,·,-7.1%,46.0%
CC(C)(C)c1cc(CCC(=O)N2CCC2)cc(C(C)(C)C)c1O,89.1µM*,-6.0%,·,100.1%,30.7%
CC(=O)C(=Cc1ccc(C(=O)O)cc1)C(C)=O,?,-2.8%,?,56.2µM*,51.3%
CN(C)C(CNc1ccc(S(C)(=O)=O)cc1[N+](=O)[O-])c1ccccc1 (centres undefined),?,-26.0%,·,-9.4%,16.9%
Cc1cccc(CC(=O)NCCc2csc(-c3ccc(C(F)(F)F)cc3)n2)c1,5.6%,0.6%,·,3.2%[59 µM],29.1%[57 µM]
COC(=O)c1ccc(CSc2nc3ccccc3c(=O)n2-c2ccccc2)o1,-24.5%,-20.8%,·,15.8µM*,25.7%
O=C(Nc1ccccc1Cl)C(Cl)C(=O)c1ccccc1 (centres undefined),?,-14.8%,·,39.8µM*,19.8%
CCOC(=O)C1CCCN(C(=O)CNC(=O)Cn2ccc3ccccc3c2=O)C1 (centres undefined),-5.8%,-9.9%[57.1 µM],-1.3%,14.1µM*,53.9%
CCOc1ccc(OCC(=O)Nc2cc3c(cc2C(=O)O)OCCCO3)cc1,1.8%,-16.7%,·,14.1µM*,36.0%
CNC(=O)COc1ccc(Cl)c2cccnc12,-9.3%,-15.9%,10.3%,·,3.8%
